Source: PubChem
In the library only some 19% were active in any assay of this set; here they are far more common.
IL-1B inflam inh = blocks inflammasome-driven IL-1 beta release; THP-1 LPS/ATP IL-1B secretion, AlphaLISA, 16 h; hits give low values; activity change, % at 57.5 µM; actives 4.7% (n = 360,000); in the data active = activity change below about -50%; inconclusive = mostly about -30% to -49%
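Secreted IL-1B measured by AlphaLISA bead assay after 16 h compound exposure of THP-1 cells; compounds (final up to 57.5 uM) added 1 h before LPS (250 ng/mL) and ATP (1.25 mM) stimulation; lower signal means less secretion.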
HT1080 IDH1KD tx = toxicity to HT-1080 IDH1 knockdown cells (counter line); HT-1080 IDH1 knockdown viability, ATP luminescence, 48 h; Potency, µM (titrated, usually from 46.1 µM), without a hit: at the top dose activity, negative = toxicity, hits mostly cytotoxic; actives 2% (n = 360,000); AID 686971;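 also: potency is read from the fitted curve at half-maximal effect; 0% = DMSO wells and -100% = cell-free medium wells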
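Knockdown cells (IDH1KD HT-1080) received compounds 2 h after plating at 750 cells/well and were kept 48 h at 37 °C in 5% FBS RPMI. A CellTiter-Glo luminescence read gave % activity for curve fitting.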
DT40 TDP1 no CPT = qHTS for Inhibitors of human tyrosyl-DNA phosphodiesterase 1 (TDP1): qHTS in cells in absence of CPT. DT40 Tdp1-/- hTDP1 cells, no CPT, ATP luminescence, 48 h. actives 15% (n = 420,000). Potency, µM (top dose mostly 46.2 µM), for the others: at the highest dose activity change, negative = growth inhibition, actives largely listed as inhibitors; also: potency is read from the fitted curve at half-maximal effect; nearly all actives have a fitted effect of over 55% in size
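Growth kinetics read by CellTiter-Glo luminescence after ≥48 hr at 37 °C. Cells: DT40 Tdp1-/- stably carrying human TDP1, 400 per well, compound exposure in the absence of CPT (DMSO vehicle).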
DT40 TDP1 CPT = growth inhibition of DT40 Tdp1-/-;hTDP1 cells with camptothecin (screen for TDP1 inhibitors) | chicken DT40 Tdp1-/-;hTDP1 cells + 20 nM CPT, ATP luminescence, 48 h | Potency, µM (series often up to 46.2 µM), for inactives: top-dose activity change, negative = growth inhibition, usual class: inhibitors | actives 12% (n = 420,000) | AID 686979; also: potency is read from the fitted curve at half-maximal effect; nearly all actives have a fitted effect of over 55% in size
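Cell growth measured by CellTiter-Glo luminescence after a minimum 48 h, 37 C compound exposure with 20 nM CPT in Tdp1-knockout DT40 cells stably expressing hTDP1, seeded 400/well; qHTS titration format.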
HT1080-NT tox = kills 2HG-producing HT-1080-NT fibrosarcoma cells | HT-1080-NT fibrosarcoma viability, CellTiter-Glo ATP luminescence, 48 h | AID 686970 | actives 1.6% (n = 360,000) | Potency, µM (series often up to 46.1 µM), for the others: top-dose activity, negative = less viability, most hits filed as cytotoxic;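 also: NT is the 2HG producing partner of a matched IDH1 knockdown line; potency is read from the fitted curve at half-maximal effect; 0% = DMSO-treated cells and -100% = media-only wells without cells; nearly all actives have a fitted effect of over 55% in size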
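Viability of the 2HG-overproducing fibrosarcoma line after 48 hours of compound exposure at 37 degrees C was determined by luminescence with CellTiter-Glo, and concentration-effect curves were then fitted and categorized.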
* marks the source's active call; other numbers are inactive results; i = inactive; ? = inconclusive; · = no result shown; [ ] = remark or other dose. Unless noted, calls follow the shape of the dose curve; as a rule, active = well fitted curve in the direction sought with a large enough effect; inconclusive = small, poorly fitted or top-dose-only effect, or another doubt; inactive = no such curve, though single readings can be large; an effect the other way counts as inactive or inconclusive. Unless noted, % is scaled to controls: 0 for no effect and ±100 for the full control effect.

SMILES | IL-1B inflam inh | HT1080 IDH1KD tx | DT40 TDP1 no CPT | DT40 TDP1 CPT | HT1080-NT tox
COCCN1C(=O)CSCC1(C)C(=O)NCc1ccccc1 (stereo not drawn) | 42 | 0% | 5% | 23% | 45%
CCN(C[C@H]1N[C@@](Cc2ccccc2)(C(=O)OC)[C@H]2C(=O)N(C)C(=O)[C@@H]12)C(C)=O | 33 | 12% | 0% | -7% | 18%
CCSc1nnc(NC(=O)c2cccc(OCc3c(C)noc3C)c2)s1 | -22 | -11% | -9% | -19% | -1%
C/C(=N\NC(=O)c1c([N+](=O)[O-])c(C)nn1C)c1ccc(NC(=O)C2CCCC2)cc1 | 106 | 0.33µM* | 0.18µM* | 0.16µM* | 0.46µM*
Cc1c(Cl)cccc1NC(=O)Nc1nnc(N(C)C2CCCCC2)s1 | · | · | 16µM* | 15µM* | ·
CCCCCn1c(=O)[nH]c2cc(C(=O)Nc3ccc(F)c(F)c3)ccc2c1=O | · | · | ? | -25% | ·
COc1ccccc1N1CCN(C2CCCN(C(=O)CCC(C)=O)C2)CC1 (stereo not drawn) | 6 | 0% | 17% | -4% | -1%
CCn1cc(C(=O)OCC(=O)Nc2ccccc2OC(F)F)c(=O)c2ccc(C)nc21 | 21 | -13% | ? | -29% | 0%
C=C1CCN([C@@H](CC(C)C)C(=O)NCc2ccc(Cl)c(Cl)c2)S(=O)(=O)c2ccccc21 | -2 | -12% | 16µM* | ? | ?
COc1ccc(CCNC(=O)C2CCCN(S(=O)(=O)c3ccc(F)cc3)C2)cc1OC (stereo not drawn) | i | -4% | ? | ? | -7%
COc1ccc(C)cc1NC(=O)C1CCCN(S(=O)(=O)c2ccc3c(c2)CCCN3C(C)=O)C1 (stereo not drawn) | 0 | -1% | ? | ? | 0%
O=C1CC(c2cccc([N+](=O)[O-])c2)c2c(ccc3ccccc23)N1 (stereo not drawn) | -21 | 12µM* | 8.2µM* | 13µM* | ?
NC(=O)[C@@H]1CC2(CC(c3cccc(NC(=O)COc4ccc(Cl)cc4)c3)=NO2)CN1C(=O)COc1ccc(Cl)cc1 (stereo partly drawn) | -55* | ? | 12µM* | ? | ?
CCNc1nc(NC(C)C)nc(SCCOc2ccc(C)cc2)n1 | -22 | ? | 23µM* | 16µM* | ?
COc1ccc(C)cc1NC(=O)COC(=O)c1c(-c2ccccc2)noc1C | ? | -8% | 23µM* | 23µM* | -3%
CCCn1c(=N)n(CC(=O)OCC)c2ccccc21 | 14 | 5% | -1% | -7% | 10%
O=C(Nc1ccc2nc3n(c(=O)c2c1)CCCC3)c1cncc(Br)c1 | -28 | -6% | ? | ? | -10%
COc1ccc(C/C(N)=N/n2cnnc2)cc1 | 12 | 3%[9.24 µM] | -12% | -3% | 2%
CN1C(=O)CC(C)(c2ccccc2)C1=O (stereo not drawn) | · | · | -6% | -1% | ·
CCOC(=O)c1sc(SC)c2c1CCC/C2=N/OC | 12 | 3% | -1% | 4% | 0%
CCc1ccc(CN2CCN(C(=O)c3cccc(OC)c3OC)CC2)cc1 | ? | 14µM* | ? | ? | -12%
COc1cc2ccccc2cc1C(=O)N1CCN(c2nc3c(F)cc(F)cc3s2)CC1 | · | · | 8.2µM* | 21µM* | ·
O=C(NCc1ccc(F)cc1)c1cc(Sc2ccc(F)cc2F)nc2ccccc12 | · | · | ? | 16µM* | ·
CC[C@@H](C)[C@H](CNC)NC[C@@H](Cc1cccc2ccccc12)NCCc1cccc(C(F)(F)F)c1 | -24 | ? | ? | 23µM* | ?
CCCn1nc(NC(=O)c2cccs2)c2cc3cc(C)ccc3nc21 | -21 | -28% | 16µM* | ? | -11%
SMILES | IL-1B inflam inh | HT1080 IDH1KD tx | DT40 TDP1 no CPT | DT40 TDP1 CPT | HT1080-NT tox
CCSC(=S)Nc1c(C)n(C)n(-c2ccccc2)c1=O | -20 | -6% | -24% | -28% | -3%
CC(=O)c1cccc(NC(=O)c2ccc(-c3c(C)noc3C)c3ccoc23)c1 | 77 | ? | ? | 16µM* | 25%
CC(=O)C[C@@H](O)CC(=O)[C@@H]1OC(=O)[C@H](C)C/C=C\Cc2ccccc21 | -10 | -3% | -6% | -10% | -21%
CCCNS(=O)(=O)c1ccc(OCC(=O)N2CCOCC2)cc1 | 0 | 10% | -13% | -17% | 2%
CCCCn1c2ccc(F)cc2c2nnc(SCCN(CC)CC)nc21 | · | · | 26µM* | 21µM* | ·
CC1(C)CC(=O)C2=C(C1)N(Cc1ccco1)C(=O)C2(NC(=O)C1CCCCC1)C(F)(F)F (stereo not drawn) | -1 | -3% | -17% | 0% | ?
Cc1ccc(Nc2nc(NCCO)c3ccccc3n2)cc1C | -99* | 23µM* | 16µM* | ? | 23µM*
Cn1c(=O)c(-c2cccc(C#N)c2)nc2cnc(Oc3ccccc3)nc21 | · | · | 24% | 7% | ·
Cc1ccc(-c2cc(-c3ccccc3Cl)[nH]n2)c(O)c1 | 1 | 11µM* | ? | ? | ?
Cc1cc(=O)oc2cc(OCC(=O)NCc3ccco3)ccc12 | ? | 18% | -22% | 11% | 26%
COc1ccc(C2C(C#N)=C(N)Oc3cc(O)ccc32)cc1 (stereo not drawn) | ? | 1% | -8% | -8% | -1%
CCCC1=Nc2cc(C(=O)NCCCN3CCN(C)CC3)ccc2Sc2ccccc21 | -8 | 0% | ? | ? | ?
CCN(CC(=O)Nc1ccc(OC)cc1)C(=O)Cc1ccc(OC)c(S(=O)(=O)N2CCOCC2)c1 | -6 | 0% | -17% | -7% | 1%
Cc1ccc(NCc2nnc(SCc3ccc(C#N)cc3)n2Cc2ccco2)c(C)c1 | -8 | -17% | 23µM* | ? | -10%
COCCCNC(=O)Cn1c(=O)n(CC(=O)NCCc2ccc(OC)c(OC)c2)c(=O)c2sccc21 | 0 | 16% | -6% | -1% | 6%
C/C(=N\NC(=O)c1ccc(NS(=O)(=O)c2cccs2)cc1)c1cccs1 | -52* | 2% | -15% | 18% | 2%
C#Cc1cccc(Nc2nc(NCc3ccccc3OC)nc3ccsc23)c1 | -71* | ? | 9.2µM* | 9.2µM* | 21µM*
